# GalR3 antagonist = GalR3 antagonists in HEK293 cells, primary screen, cell-based, fluorescence readout; Galanin receptor type 3 (Homo sapiens), O60755; HEK293 GalR3-CNG cAMP membrane potential fluorescence; galR3 body fused to GalR1 C-terminus; inhibition, % at 3 µM; 360,000 tested, 0.44% active; AID 651719, 2012;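 active = inhibition above the screen-wide average plus 3 SD, cut at about 13% in these data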;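 also: forskolin and galanin both at EC90 stimulate the cells; cAMP rise reported by CNG channel membrane potential dye signal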
# H9c2 protect = cardioprotection against H2O2-induced cell death, primary screen, uHTS, H9c2 cells, ATPLite luminescence | AID 588492, 2011 | 360,000 tested, 0.63% active | protection from H2O2 cell death, % at 20 µM | H9c2 cardiomyocytes, H2O2 injury protection, 2 h;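 active = compounds giving at least 50% protection of heart cells from peroxide-induced death in the single-dose screen, raw or plate-pattern-corrected value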
# FXN GAA850 act = FXN promoter activators, primary screen, cell-based, luciferase luminescence, HEK293 lucGAA850 | activation, % at 6 µM | 360,000 tested, 0.56% active | AID 540364, 2011 | HEK293 lucGAA850 FXN promoter luciferase reporter, 24 h; percent of 10 µM SAHA response;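 active = activation above the average of all compounds screened plus 3 SD, cutoff fixed separately per campaign, cut at about 7.5% in these data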
# SMARCA2 act = SMARCA2 (BRM) function activators, primary screen, cell-based, luminescence, high throughput; MG213 cells, MMTV-luciferase reporter, dexamethasone, overnight; activation, % at 9.1 µM; 370,000 tested, 1% active; AID 652017, 2013; in the data active = activation above about 7.8%
# COUP-TFII inh = NR2F2 transcriptional activity inhibitors, primary screen, cell-based, luciferase reporter, HEK293T, luminescence | COUP transcription factor 2 (Homo sapiens), P24468 | HEK293T NGFI-A luciferase reporter | inhibition, % at 8.6 µM | 370,000 tested, 0.7% active;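 active = inhibition above a per-plate cutoff, mean inhibition of test wells between control levels plus 3 SD, cut at about 38% in these data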;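 also: cells cotransfected with COUP-TFII expression vector driving the NGFI-A reporter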
# Target sequence (P24468 whole entry, looked up): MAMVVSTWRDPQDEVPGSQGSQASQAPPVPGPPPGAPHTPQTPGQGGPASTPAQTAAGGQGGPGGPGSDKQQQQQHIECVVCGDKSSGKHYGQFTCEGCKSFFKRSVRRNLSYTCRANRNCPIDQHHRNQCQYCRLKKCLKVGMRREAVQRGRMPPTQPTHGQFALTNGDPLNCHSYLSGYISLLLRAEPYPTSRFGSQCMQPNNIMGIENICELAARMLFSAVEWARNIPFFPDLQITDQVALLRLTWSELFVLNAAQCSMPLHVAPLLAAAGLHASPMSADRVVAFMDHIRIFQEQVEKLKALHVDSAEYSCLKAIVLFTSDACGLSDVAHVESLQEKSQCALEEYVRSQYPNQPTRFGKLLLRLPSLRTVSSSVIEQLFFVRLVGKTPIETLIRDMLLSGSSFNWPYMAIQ
# Gli-Sufu block = Gli-Sufu pathway antagonists, primary screen, luciferase luminescence, Sufu-KO-LIGHT cells, uHTS | Sufu-KO-LIGHT fibroblasts, Gli luciferase reporter luminescence | inhibition, % at 5 µM | 340,000 tested, 0.74% active | AID 588413, 2011;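 active = inhibition above about 55%, limit read from the data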
# SMARCA2 act conf = SMARCA2 (BRM) function activators, confirmation, cell-based, luminescence, triplicate. shares compounds with SMARCA2 act. activation, % at 9.1 µM. MG213 cells, MMTV-luciferase with dexamethasone, overnight; MG213 cells expressing E1A, Rb sequestered; DMSO wells 0%, reference activator 100%. 3,500 tested, 30% active;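 active = activation above its plate's cutoff, the mean activation of tested wells plus 3 SD, cut at about 7.9% in these data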
# GAL4-VP16 Luc = GAL4-VP16 luciferase reporter activation, counter-screen for SMARCA2 (BRM) activator project, cell-based, pG5luc, luminescence, high throughput | activation, % at 9.1 µM | HEK293 GAL4-VP16 pG5luc reporter; scaled: DMSO wells 0%, SAHA wells 100% | shares compounds with SMARCA2 act | 3,500 tested, 41% active;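 active = activation above the solvent-only control well mean plus 3 SD, averaged across control plates, cut at about 5.2% in these data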
# Hits are given with their value; 0 = inactive; - = no result shown. Shown are actives, neighbours in structure and some others; about 3.4% of the full set was active somewhere.
SMILES,GalR3 antagonist,H9c2 protect,FXN GAA850 act,SMARCA2 act,COUP-TFII inh,Gli-Sufu block,SMARCA2 act conf,GAL4-VP16 Luc
CC1(C)CC(Cc2cccc(C(F)(F)F)c2)N(C(=O)OC(C)(C)C)C1 (centres undefined),0,0,0,0,0,-,-,-
C=C1c2ccccc2NC(=O)N1c1ccc(OC)cc1,0,0,0,9.1,0,0,13,0
O=C1CCC(C(=O)Nc2cccc(S(=O)(=O)N3CCOCC3)c2)N1 (centres undefined),0,0,0,0,0,0,-,-
Cc1ccc(C(=O)c2cc([N+](=O)[O-])ccc2N2CC(C)OC(C)C2)cc1 (centres undefined),0,0,0,0,0,0,-,-
Cc1ccccc1NC(=O)Cn1nnc(-c2ccncc2)n1,-,-,-,0,0,-,-,-
Nc1cccn2c(-c3ccc(Cl)cc3)cnc12,0,0,0,9.3,0,0,15.0,20.1
COC(=O)C1=CN(c2ccc3c(c2)OCO3)C(N)=C(C#N)C1c1ccccc1 (centres undefined),0,-,-,0,0,-,-,-
O=C(Nc1cccc(F)c1)c1ccc(-n2cncn2)c2ccoc12,0,0,0,12,0,-,8.2,8.7
COc1cccc(CN2CCN(Cc3ccc(OC)c(OC)c3)CC2CCO)c1 (centres undefined),0,0,0,0,0,0,-,-
N/C(=N\OC(=O)c1ccco1)c1ccccc1,0,0,0,0,0,0,-,-
CC(C)(CNS(=O)(=O)c1cccs1)N1CCOCC1,0,0,0,0,0,0,-,-
CCOc1ccc(OCc2cccc(C(=O)N3CCOCC3)c2)cc1,0,0,0,12,0,0,0,9.7
Cc1ccc2nc(-c3ccc(NC(=O)COC(=O)c4ccc([N+](=O)[O-])o4)cc3)sc2c1,0,0,0,0,0,0,-,-
CN1C/C(=C\c2ccc(N3CCOCC3)cc2)C(=O)/C(=C/c2ccc(N3CCOCC3)cc2)C1,0,0,0,0,0,0,-,-
O=C1Nc2c(ccc(Cl)c2Cl)C(=O)C1(F)c1ccccc1 (centres undefined),0,0,0,8.3,0,0,0,0
NS(=O)(=O)c1ccc(N=Nc2c(O)ccc3ccccc23)cc1,0,0,0,8.8,0,0,0,0
CCC(=O)Nc1ccc(NC(=O)Cc2ccccc2)cn1,0,0,0,8.7,0,0,0,0
COC(=O)C1CN(Cc2cn(Cc3ccc(F)cc3)nn2)CCS(=O)(=O)N1Cc1ccc(C)cc1 (centres undefined),-,-,-,0,0,-,-,-
Cc1ccc2c(c1)S/C(=C\c1cccc[n+]1C)N2CCO,0,0,0,0,0,0,-,-
N#C/C(=C/c1ccc(N2CCOCC2)o1)C(=O)Nc1ccccc1,0,0,0,8.8,0,0,0,11.2
Cc1cccc(OCCn2c(=O)n(C)c3ccccc32)c1,0,0,0,8.9,0,0,19,12
CC(=O)c1cccc(S(=O)(=O)N2CCCC(c3nc4c(nnn4Cc4ccccc4Cl)c(=O)[nH]3)C2)c1 (centres undefined),0,0,0,0,0,0,-,-
CN(C)c1ccc(NC(=O)Nc2cccc(Cl)c2)cc1,0,0,0,9.7,0,0,0,15
COc1ccc2c(=O)cc(-c3ccccc3F)oc2c1,0,0,0,9.9,0,0,8.4,5.6
CC(=O)Nc1cccc(NC(=O)C2CC(=O)N(c3ccc(C)cc3)C2)c1 (centres undefined),0,0,0,9.5,0,0,0,0
Cc1cccc2nc(CSc3nnc4ccccn34)cn12,0,0,0,8.4,0,0,9.9,12
COc1cccc(NC(=O)C2C3C=CC(C3)C2C(=O)O)c1 (centres undefined),0,0,0,0,0,0,-,-
Cc1ccc(CNC(=O)Nc2ccccc2)cc1,0,0,0,8.7,0,0,0,11
Cc1cccc(NC(=S)NCc2ccccc2Cl)c1C,0,0,0,0,0,0,-,-
CC(=O)Nc1cccc(-c2cc(NC=O)c3ncc(-c4cccc(C(C)=O)c4)n3c2)c1,0,71,0,11,0,-,0,6.5
